From PubChem BioAssay
SMN2 splice enh = qHTS Assay for Enhancers of SMN2 Splice Variant Expression. HEK293 SMN2-luciferase splicing reporter, luminescence, 30-36 h. Potency, µM (series often up to 46.1 µM), for the others: at the top dose activity change, positive = activation, most hits filed as activators. 210,000 compounds, 2.8% hits; further: % of control where 0% means no effect; nearly all actives have a fitted effect of over 55% in size
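qHTS luciferase splicing reporter: luminescence rises when SMN2 exon 7 is included in transfected HEK293 cells. Compound exposure lasted 30-36 h at 37C, with 4.5 mM final sodium butyrate as control, followed by a ONE-Glo read.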
FLuc counter = qHTS profiling assay for firefly luciferase inhibitor/activator using purifed enzyme and Km concentrations of substrates (counterscreen for miR-21 project); 360,000 compounds, 6.9% hits; AID 588342, 2011; Potency, µM (highest dose often 57.5 µM), inactives show top-dose activity change, negative = inhibition, most hits filed as inhibitors; purified FLuc, Km substrates, luminescence inhibition;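 further: plate controls were vehicle for no effect and reference inhibitor for full effect; nearly all actives have a fitted effect of over 55% in size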
Target sequence (P08659 whole entry, looked up): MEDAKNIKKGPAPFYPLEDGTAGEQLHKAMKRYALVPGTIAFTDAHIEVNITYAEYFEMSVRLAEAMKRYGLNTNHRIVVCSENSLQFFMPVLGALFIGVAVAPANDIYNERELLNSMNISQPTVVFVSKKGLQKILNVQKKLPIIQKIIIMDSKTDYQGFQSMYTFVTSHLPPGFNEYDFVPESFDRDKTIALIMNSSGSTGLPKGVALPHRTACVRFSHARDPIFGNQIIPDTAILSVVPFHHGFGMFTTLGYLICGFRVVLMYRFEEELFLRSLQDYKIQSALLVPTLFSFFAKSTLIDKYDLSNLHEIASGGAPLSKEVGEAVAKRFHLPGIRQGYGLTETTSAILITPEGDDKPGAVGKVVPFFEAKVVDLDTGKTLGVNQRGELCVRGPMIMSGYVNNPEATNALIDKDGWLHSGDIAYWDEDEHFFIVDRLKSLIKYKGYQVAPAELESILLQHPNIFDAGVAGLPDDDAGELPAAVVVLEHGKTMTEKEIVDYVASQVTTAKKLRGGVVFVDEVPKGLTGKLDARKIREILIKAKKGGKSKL
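Purified P. pyralis luciferase (10nM final) with 10uM D-luciferin and 10uM ATP (Km levels) in 50mM Tris acetate pH 7.5, 10mM Mg acetate, 0.01% Tween-20, 0.05% BSA; qHTS 6-point titration, ~60 µM downward; luminescence read.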
ELG1 genotox = qHTS screen for small molecules that induce genotoxicity in human embryonic kidney (HEK293T) cells expressing luciferase-tagged ELG1; HEK293T ELG1-luciferase reporter, luminescence, 16 h; Potency, µM (doses to about 46 µM), for the others: at the highest dose activity change, positive = activation, actives largely listed as activators; 330,000 compounds, 1.3% hits; AID 504466, 2011; further: % of control where 0% means no effect; nearly all actives have a fitted effect of over 60% in size
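Luminescence read-out: rising ELG1-luciferase signal, reflecting elevated ELG1 protein under genetic stress, flags genotoxic compounds. Cells were treated for 16 hr at 37 °C before ONE-Glo detection.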
uPA surface inh = qHTS for Inhibitors of Cell Surface uPA Generation; Potency, µM (doses to about 38.3 µM), without a hit: at the highest dose activity change, negative = inhibition, actives largely listed as inhibitors; cell surface uPA generation assay, qHTS; 330,000 compounds, 0.31% hits; AID 540303, 2011; active means well fitted inhibition curve with a large enough effect; inconclusive means small, poorly fitted or top-dose-only effect; inactive means no such curve, though single readings can be large or run the other way; tested in mouse RAW 264.7 cells; further: on the % scale 0 is the no-effect control and ±100 the full control effect; nearly all actives have a fitted effect of over 55% in size
NPC1 prom act = qHTS Assay for NPC1 Promoter Activators; AID 485313, 2010; Potency, µM (highest dose often 9.22 µM), inactives show top-dose activation, hits mostly activators; 320,000 compounds, 2.4% hits; Huh7 NPC1 promoter luciferase reporter, 24 h; further: % of control where 0% means no effect; nearly all actives have a fitted effect of over 60% in size
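Compounds in DMSO were transferred onto Huh7 NPC1-luciferase reporter cells pre-incubated 2 h; after 24 h at 37 °C, Amplite reagent was dispensed and luminescence recorded 10 min later.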
Rab9 prom act = qHTS Assay for Rab9 Promoter Activators. Potency, µM (top dose mostly 9.22 µM), for inactives: at the top dose activation, negative = inhibition, hits mostly activators. 320,000 compounds, 2.8% hits. Huh7 Rab9 promoter-luciferase reporter, luminescence, 24 h. AID 485297, 2010; further: % of control where 0% means no effect; nearly all actives have a fitted effect of over 60% in size
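Luciferase signal after 10 min detection reagent at ambient indicates Rab9 promoter upregulation; stably transfected Huh7 cells were treated 24 h with compound in DMSO at 37 °C, 5% CO2.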
* hit, by the source's call; ? = inconclusive; · = not tested or not shown; [ ] = dose if it differs, or a comment. The list is not random: actives were taken first. Their share in the collection is about 7.3%. Unless noted, the call rests on the fitted dose curve; in most records, active means well fitted curve in the direction sought with a large enough effect; inconclusive means small, poorly fitted or top-dose-only effect, or another doubt; inactive means no such curve, though single readings can be large; an effect the other way counts as inactive or inconclusive. Potency means the concentration at half of the fitted maximal effect.

SMILES	SMN2 splice enh	FLuc counter	ELG1 genotox	uPA surface inh	NPC1 prom act	Rab9 prom act
CC1=C(C(=O)Nc2ccc(CC(=O)NCc3ccc(OC(C)C)cc3)cc2)SCCO1	·	2.69µM*	9.2µM*	-83.1%	?	11.5%
COc1ccc(C(CNC(=O)c2cccc3cccnc23)N(C)C)cc1 (stereo not given)	·	1.0%	1.6%	2.6%	-2.7%	-9.8%
Cc1ccc(C(=O)NC2=NCCS2)cc1Cl	·	6.75µM*	?	-3.3%	1.41µM*	1.26µM*
CC(=O)Nc1ccc(NC(=S)NC(=O)c2oc3ccccc3c2C)cc1	-24.2%	0.3%	10.5%	1.7%	0.7%	5.7%
CCCC(C)NNC(=O)c1cc2ccccc2[nH]1 (stereo not given)	-5.7%	-0.4%	8.7%	·	1.8%	1.8%
CCOC(=O)c1cccc(NC(=O)c2ccc3c(c2)OCO3)c1	·	8.49µM*	?	-2.7%	0.398µM*	0.224µM*
Cc1ccc(-c2ocnc2C(=O)Nc2nc(C)cs2)cc1	·	?	13.5%	0.8%	?	27.1%
CSc1ncccc1C(=O)Nc1nc(C(C)(C)C)cs1	·	16.9µM*	12.2%	10.7%	16.5%	18.0%
O=C(Nn1nnnc1Nc1ccccc1)C12CC3CC(CC(C3)C1)C2	22.4µM*	-2.2%	-3.6%	-0.2%	-0.8%	-3.7%
O=C(Nc1ccc(N2CCCC2)cc1)c1cc(Cl)ccc1Cl	·	-3.5%	9.1%	?	-17.6%	1.5%
Cc1ccnc(NC(=O)c2ccc3c(c2)C(=O)N(CC2CCCO2)C3=O)c1 (stereo not given)	-0.8%	21.3µM*	6.5%	7.8%	1.5%	-3.1%
COc1ccccc1N1CCN(c2ccc3ccccc3n2)CC1	·	0.953µM*	?	-2.0%	0.316µM*	0.316µM*
Cc1cccc(CSc2nc3c(cc2C#N)CCC3)c1	25.0%	-1.8%	12.6%	3.5%	-0.2%	1.9%
CCOC(=O)COc1ccc(CC)cc1C(=O)c1ccn2nc(-c3ccc(F)cc3)cc2n1	6.0%	-1.9%	·	·	·	·
C/C(=N\NC(=O)c1sccc1C)c1cccnc1	·	13.5µM*	?	-25.1%	?	?
N/C(=N\OC(=O)c1cccc(F)c1)c1cccc([N+](=O)[O-])c1	·	1.51µM*	?	0.7%	25.7%	20.6%
Nc1nc(Nc2cccc(Cl)c2)sc1C(=O)c1ccc(F)cc1	·	-10.1%	·	·	·	·
COc1ccc(C(=O)COC(=O)c2cccnc2Cl)c(OC)c1	-0.5%	10.7µM*	20.6µM*	-1.7%	21.4%	2.24µM*
O=C(Nc1ccc2oc(-c3cccnc3)nc2c1)c1cccnc1	-10.4%	?	2.7%	2.4%	11.7%	17.0%
Cc1nnc(-c2ccccc2)[nH]c1=O	12.2%	-5.2%	1.7%	6.2%	-1.5%	-0.8%
Cc1ccc(C)c(S(=O)(=O)NCCc2csc(-c3ccc(Cl)cc3)n2)c1	·	4.1%	·	·	·	·
c1ccc(COc2cccc(CNCc3ccccn3)c2)cc1	-14.9%	?	1.3%	?	0.8%	10.8%
Cn1ccnc1CN1CCCCC1C(=O)Nc1ccc(Oc2cccnc2)cc1 (stereo not given)	·	1.2%	9.9%	?	-25.2%	-6.3%
COc1ccc(NC(=O)CN2C(=O)CC(c3ccc(C)c(C)c3)=Nc3ccccc32)cc1OC	·	13.5µM*	·	·	·	·
O=C(CC1CC2CCC1C2)Nc1nc(-c2ccccn2)cs1 (stereo not given)	16.9%	23.9µM*	-4.7%	-3.7%	28.1%	3.98µM*
SMILES	SMN2 splice enh	FLuc counter	ELG1 genotox	uPA surface inh	NPC1 prom act	Rab9 prom act
CCS(=O)(=O)N1CCc2cc(C(=O)Nc3cc(OC)c(Cl)cc3OC)ccc21	·	3.6%	·	·	·	·
COc1ccccc1N1CCN(c2ccc(-c3ccccc3)nn2)CC1	?	0.757µM*	?	-14.1%	?	0.282µM*
COc1ccc(-n2nc3cc(C)c(N)cc3n2)cc1Cl	·	1.07µM*	?	-10.1%	2.24µM*	2.82µM*
Cc1cc(C(=O)Cn2cc(C(F)(F)F)ccc2=O)c(C)n1-c1ccccc1	1.7%	?	2.6%	-2.5%	0.3%	-2.8%
Cc1nnc(SCC(=O)Nc2ccc(Br)cc2)[nH]c1=O	5.2%	?	·	·	·	·
Cc1cccc(NC(=O)CSc2nc(-c3cccs3)cc(C(F)(F)F)c2C#N)c1	19.0%	-6.5%	·	·	·	·
COc1ccc(O)c(C(=O)CC(=O)c2ccncc2)c1	·	·	·	-6.7%	·	·
Cc1ccc(CCNC(=O)c2ccc(CNS(=O)(=O)c3ccc(F)cc3)cc2)cc1	·	-2.9%	·	·	·	·
COc1ccc(C(=O)/C=C/Nc2cc(C)ccn2)cc1	·	0.477µM*	?	-12.7%	0.398µM*	0.316µM*
CC(C)c1ccc(C(=O)NCc2ccc(Cl)cc2)cc1	15.8µM*	?	23.5%	2.4%	14.2%	?
COc1ccc(C(=O)OCC(=O)c2ccc(Br)s2)c(OC)c1	·	?	15.2%	20.6%	0.4%	1.8%
Cc1ccc(-c2cc(C(=O)NCCN3CCOCC3)no2)cc1	-3.9%	?	6.1%	-11.2%	2.3%	2.7%
CC(=O)Nc1ccc2nc3c(=O)n(C)c(=O)n(C)c3nc2c1C	-5.7%	-3.2%	·	·	·	·
Cc1nn(Cc2ccccc2)c(C)c1/C=N/NC(=O)c1ccccc1O	·	7.57µM*	2.4%	0.8%	-8.4%	-8.3%
COc1ccc(-c2cc(C(=O)OCC(=O)c3c(N)n(C)c(=O)n(C)c3=O)c3ccccc3n2)cc1	-5.2%	7.57µM*	2.4%	-0.7%	-0.9%	13.6%
Clc1cccc(N2CCN(c3nc4ccccc4n4nnnc34)CC2)c1	0.2%	1.5%	·	·	·	·
CNS(=O)(=O)c1cccc(C(=O)OCC(=O)c2ccc3c(c2)OCCO3)c1	·	0.379µM*	-1.2%	-16.3%	9.1%	19.6%
CC(C)c1cc(C(=O)Nc2cccc(C(F)(F)F)c2)no1	-13.9%	15.1µM*	?	-6.6%	-1.9%	-4.6%
Clc1ccc(-c2csc(N/N=C/c3cccnc3)n2)c(Cl)c1	-53.5%	-17.3%	6.7%	3.9%	-3.5%	-8.5%
CCOc1ccc(S(=O)(=O)N(CC)CC(=O)NCc2cccnc2)cc1	·	3.7%	-3.0%	5.9%	0.4%	1.0%
Cc1ccccc1C(=O)Nc1ccccc1C(=O)N/N=C\c1ccco1	-3.5%	?	-0.7%	-0.2%	0.5%	-5.2%
CSc1sccc1/C=C(/C#N)C(=O)c1ccco1	·	15.1µM*	7.7%	0.9%	18.6%	12.4%
COc1ccccc1CNC(=O)C1CCCN(S(=O)(=O)c2ccc3c(c2)oc(=O)n3C)C1 (stereo not given)	-15.2%	-0.6%	·	·	·	·
O=C(CNS(=O)(=O)c1cccc(Cl)c1)Nc1ccc(-c2nc3ccccc3s2)cc1	4.47µM*	15.1µM*	8.2µM*	5.4%	?	1.58µM*
